Our source for the outcome and AC50 values is PubChem BioAssay (EPA / NIEHS).

A word on the AC50: it is the midpoint of the concentration-response curve, whichever way the signal moves.

Records with an inconclusive call do not appear. Calls of active or inactive are those of the source. The calls were made as follows: active = hit-call score of the fitted dose curve at least 0.9, where 1 is the maximum; inconclusive = response in the unintended direction; inactive = score below 0.9.

Nuclear receptor subfamily 1 group I member 2 (Mus musculus), sequence (O54915 whole entry, looked up): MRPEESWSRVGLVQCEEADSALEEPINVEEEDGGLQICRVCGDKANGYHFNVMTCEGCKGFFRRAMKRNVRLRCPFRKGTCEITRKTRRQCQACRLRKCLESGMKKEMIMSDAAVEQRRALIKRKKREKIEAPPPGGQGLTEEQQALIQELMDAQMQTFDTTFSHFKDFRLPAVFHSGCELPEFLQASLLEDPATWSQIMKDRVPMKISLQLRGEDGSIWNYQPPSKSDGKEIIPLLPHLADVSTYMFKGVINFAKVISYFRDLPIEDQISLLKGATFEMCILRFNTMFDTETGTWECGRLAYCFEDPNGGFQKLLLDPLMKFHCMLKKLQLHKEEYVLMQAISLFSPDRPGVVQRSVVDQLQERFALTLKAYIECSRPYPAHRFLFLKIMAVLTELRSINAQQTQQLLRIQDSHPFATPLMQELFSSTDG

The target of the first assay is AR (gene 367) (UniProt P10275). Put plainly: ACEA_AR_agonist_80hr: ACEA Biosciences xCELLigence Real-Time Cell Analysis on Androgen Receptor Agonism for Proliferation (AID 2283783).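 Also: hits increase impedance growth signal above DMSO baseline.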 The method, boiled down: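 Androgen-driven proliferation in 22Rv1 cells is tracked as electrical impedance, taken 80 h after continuous exposure to compound (eight concentrations, 1:4 steps, maximum 100 uM final). Activity is fitted in the positive direction with DMSO as baseline.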
AR (gene 367), sequence (P10275 whole entry, looked up): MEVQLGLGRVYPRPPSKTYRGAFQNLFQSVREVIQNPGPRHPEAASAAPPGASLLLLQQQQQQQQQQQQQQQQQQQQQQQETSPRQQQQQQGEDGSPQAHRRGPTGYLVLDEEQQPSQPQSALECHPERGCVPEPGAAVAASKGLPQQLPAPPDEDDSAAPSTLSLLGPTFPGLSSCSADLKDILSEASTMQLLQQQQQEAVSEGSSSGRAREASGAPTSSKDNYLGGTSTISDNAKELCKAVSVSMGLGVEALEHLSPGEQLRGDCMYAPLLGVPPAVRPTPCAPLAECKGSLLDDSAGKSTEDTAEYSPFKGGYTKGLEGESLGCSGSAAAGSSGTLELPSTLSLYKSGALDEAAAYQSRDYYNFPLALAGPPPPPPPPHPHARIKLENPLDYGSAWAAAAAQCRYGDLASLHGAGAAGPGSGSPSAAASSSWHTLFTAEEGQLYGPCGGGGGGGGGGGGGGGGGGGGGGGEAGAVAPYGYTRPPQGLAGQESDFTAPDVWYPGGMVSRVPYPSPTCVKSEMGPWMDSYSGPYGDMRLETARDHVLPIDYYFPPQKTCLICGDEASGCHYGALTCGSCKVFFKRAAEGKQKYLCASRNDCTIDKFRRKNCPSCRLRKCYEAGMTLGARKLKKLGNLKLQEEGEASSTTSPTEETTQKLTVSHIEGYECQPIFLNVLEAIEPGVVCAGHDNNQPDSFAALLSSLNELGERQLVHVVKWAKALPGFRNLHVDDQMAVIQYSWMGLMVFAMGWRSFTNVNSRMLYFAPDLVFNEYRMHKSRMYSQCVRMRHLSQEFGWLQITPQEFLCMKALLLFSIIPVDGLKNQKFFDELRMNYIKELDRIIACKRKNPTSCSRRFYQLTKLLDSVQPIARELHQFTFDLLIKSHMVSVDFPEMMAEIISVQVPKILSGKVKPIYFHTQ
Take `COP(=O)(OC)OC(Br)C(Cl)(Cl)Br` (centres undefined): the compound was called inactive.

Regarding `CNC(=O)ON=C(SC)C(=O)N(C)C`, the compound was classed as inactive.

As to `C=C(C)[C@H]1Cc2c(ccc3c2O[C@@H]2COc4cc(OC)c(OC)cc4[C@@H]2C3=O)O1`, the call was inactive.

`COP(=O)(OC)SCn1c(=O)oc2cc(Cl)cnc21`: the compound was classed as inactive.

Tested on in a further assay: not listed separately
Put plainly: STM_H9_NormalizedViability: Cytotoxicity Assessment at 120 hours in the Stemina devTOX quickPredict H9 human embryonic stem cell (hESC)-based Assay (AID 2283784). Put shortly:
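Pluripotent H9 hESCs were exposed, with chemical and media replaced every 24 h. Viability was read by CellTiter-Fluor fluorescence, background-corrected and normalized to the 0.1% DMSO neutral control per plate. Loss of signal was fitted.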
Regarding `C=C(C)[C@H]1Cc2c(ccc3c2O[C@@H]2COc4cc(OC)c(OC)cc4[C@@H]2C3=O)O1`, the AC50 was 0.515 µM (active).

Turning to `CC(C)N(C(=O)SCC(Cl)=C(Cl)Cl)C(C)C`, the outcome was inactive.

As for `CC1=NNC(=O)N(/N=C/c2cccnc2)C1`, the outcome was inactive.

For another assay, the target named is AR (gene 367) (UniProt P10275). Put plainly: ACEA_AR_antagonist_80hr: ACEA Biosciences xCELLigence Real-Time Cell Analysis on Androgen Receptor Antagonism for Proliferation (AID 2283787).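 Also: 22Rv1 human prostate cancer cells with growth followed by electrical impedance; hits lower the impedance growth signal relative to DMSO.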 Put shortly: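 Growth-kinetic antagonist readout in 22Rv1 cells, taken 80 h after continuous compound exposure. Activity fitted as signal loss relative to DMSO negative control.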
For the compound `COP(=O)(OC)OC(Br)C(Cl)(Cl)Br` (centres undefined), the AC50 is 69.5 µM (active).

Regarding `CNC(=O)ON=C(SC)C(=O)N(C)C`, the outcome was inactive.

For `C=C(C)[C@H]1Cc2c(ccc3c2O[C@@H]2COc4cc(OC)c(OC)cc4[C@@H]2C3=O)O1`, the AC50 was 1.54 µM (active).

Turning to `COP(=O)(OC)SCn1c(=O)oc2cc(Cl)cnc21`, the AC50 was 21.7 µM (active).

Tested on in another assay: not listed separately
Put plainly: ATG_M_06_XSP1: Attagene TRANS-FACTORIAL Multi-Species (XSP1) HepG2 Assay for M06 Transcription Factor (Internal Marker) (AID 2283790). The method, boiled down:
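Transfected HepG2 multi-reporter system treated 24 h in the presence of 3 nM 6-alpha-fluorotestosterone. The M06 internal marker transcript was quantified by RT-PCR with capillary electrophoresis as a background control, and gain of signal was scored versus DMSO.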
As to `CCc1cccc(C)c1N(C(=O)CCl)C(C)COC` (centres undefined), the call was inactive.

In the case of `C#CC(C)(C)NC(=O)c1cc(Cl)cc(Cl)c1`, the outcome was inactive.

With `CCOP(=S)(OCC)Oc1ccc2c(C)c(Cl)c(=O)oc2c1`, the compound was classed as inactive.

Tested on in another assay: not listed separately
Put plainly: ATG_M_61_XSP1: Attagene TRANS-FACTORIAL Multi-Species (XSP1) HepG2 Assay for M61 Transcription Factor (Internal Marker) (AID 2283797). Put shortly: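 HepG2 cells transiently transfected with multiplexed GAL4-driven reporter units, dosed 24 h with 3 nM 6-alpha-fluorotestosterone present. Reporter mRNA quantified by RT-PCR, 6-FAM labelling, HpaI digestion and capillary electrophoresis; internal-marker background control, gain of signal versus DMSO.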
As to `CCc1cccc(C)c1N(C(=O)CCl)C(C)COC` (centres undefined), the compound was called inactive.

For `C#CC(C)(C)NC(=O)c1cc(Cl)cc(Cl)c1`, the call was inactive.

With `CCOP(=S)(OCC)Oc1ccc2c(C)c(Cl)c(=O)oc2c1`, the outcome was inactive.

Tested on in the next assay: not listed separately
Put plainly: ATG_M_32_XSP1: Attagene TRANS-FACTORIAL Multi-Species (XSP1) HepG2 Assay for M32 Transcription Factor (Internal Marker) (AID 2283799). The protocol: ATG_XSP1_multi-species_TRANS is a cell-based, multiplexed assay created by modifying the existing Attagene TRANS-FACTORIAL system to include a panel of nuclear receptors from some or all the following species: human (Homo sapiens), mouse (Mus musculus), frog (Xenopus laevis), zebrafish (Danio rerio), chicken (Gallus gallus), and turtle (Chrysemys picta). The ECOTOX-FACTORIAL format uses HepG2, a human liver cell line, with measurements taken at 24 hours after chemical dosing in a 24-well plate. Xsp1 included 3 nM 6-alpha-fluorotestosterone to partially stimulate the androgen receptor.ATG_M_32_XSP1 is one of 29 assay components measured or calculated from the ATG_XSP1_multi-species_TRANS assay. It is designed to make measurements of mRNA induction, a form of inducible reporter, as detected with fluorescence intensity signals by Reverse transcription polymerase chain reaction (RT-PCR) and Capillary electrophoresis technology.This assay endpoint, ATG_M_32_XSP1, was analyzed in the positive analysis fitting direction relative to DMSO as the negative control and baseline of activity. Using a type of inducible reporter, measures of mRNA for gain-of-signal activity can be used to understand the background control at the transcription factor-level as they relate to the gene. Furthermore, this assay endpoint can be referred to as a secondary readout, because this assay has produced multiple assay endpoints where this one serves a background control function. To generalize the intended target to other relatable targets, this assay endpoint is annotated to the background measurement intended target family, where the subfamily is internal marker.
Human liver HepG2 cells are transiently transfected with multiple reporter transcription units (MRTUs) in 6-well plates using FuGene 6 reagent (Roche; 3 ml FuGene/1 mg DNA). The MRTU constructs are regulated by a cis-regulating element (promoter). […] A major difference between the CIS and TRANS system is that in CIS activities of endogenous TFs are measured, whereas the TRANS assay evaluates changes in activities of exogenous, chimeric NR-Gal4 proteins. […] At the end of 24 hour incubation, total RNA was isolated using TriZol reagent (Invitrogen). The isolated RNA is then reverse-transcribed using oligo(dT) primer and Mo-MLV reverse transcriptase (Invitrogen) with DNAse I (Ambion) treatment for 30 min. […] The fragments were purified using Qiaquick PCR columns (Qiagen), analyzed on an ABI 3130xL genetic analyzer (Applied Biosystems) with peak positions identified by using a set of X-rhodamine (ROX)-labeled MapMarker1000 molecular weight standards (BioVentures). […]
`CCc1cccc(C)c1N(C(=O)CCl)C(C)COC` (centres undefined): the outcome was inactive.

Turning to `CCCOCC(=Nc1ccc(Cl)cc1C(F)(F)F)n1ccnc1`, the compound was classed as inactive.

In the case of `CCOP(=S)(OCC)Oc1ccc2c(C)c(Cl)c(=O)oc2c1`, the result was inactive.

The target of another assay is Peroxisome proliferator-activated receptor gamma (Homo sapiens) (UniProt P37231). Put plainly: ATG_hPPARg_XSP1: Attagene TRANS-FACTORIAL Multi-Species (XSP1) HepG2 Assay for human Peroxisome Proliferator-activated Receptor gamma (PPARg) (AID 2283800). Put shortly: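 HepG2 cells transiently transfected with GAL4-UAS reporter units carrying chimeric NR-Gal4 proteins; 3 nM 6-alpha-fluorotestosterone present. After 24 h dosing, reporter mRNA quantified by RT-PCR and capillary electrophoresis; gain of signal relative to DMSO.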
Peroxisome proliferator-activated receptor gamma (Homo sapiens), sequence (P37231 whole entry, looked up, the tested form may be a part): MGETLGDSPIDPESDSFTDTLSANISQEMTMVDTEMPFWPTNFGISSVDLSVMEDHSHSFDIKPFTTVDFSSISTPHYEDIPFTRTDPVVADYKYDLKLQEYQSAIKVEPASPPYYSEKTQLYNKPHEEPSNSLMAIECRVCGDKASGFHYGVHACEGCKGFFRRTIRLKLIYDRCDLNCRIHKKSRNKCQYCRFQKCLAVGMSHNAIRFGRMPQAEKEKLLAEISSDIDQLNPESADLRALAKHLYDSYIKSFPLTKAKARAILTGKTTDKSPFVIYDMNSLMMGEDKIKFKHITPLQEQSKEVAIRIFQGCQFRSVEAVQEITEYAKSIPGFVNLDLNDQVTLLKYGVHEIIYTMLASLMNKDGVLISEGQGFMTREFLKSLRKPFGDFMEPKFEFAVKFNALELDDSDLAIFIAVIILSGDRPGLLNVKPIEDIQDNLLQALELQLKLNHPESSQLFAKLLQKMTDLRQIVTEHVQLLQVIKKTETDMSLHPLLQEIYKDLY
In the case of `CCc1cccc(C)c1N(C(=O)CCl)C(C)COC` (centres undefined), the AC50 was 5.37 µM (active).

Consider `CCCOCC(=Nc1ccc(Cl)cc1C(F)(F)F)n1ccnc1`, for which the AC50 was 0.985 µM (active).

`CCOP(=S)(OCC)Oc1ccc2c(C)c(Cl)c(=O)oc2c1`: the AC50 was 11.4 µM (active).

In the next assay the target is mouse Peroxisome Proliferator-activated Receptor gamma (PPARg), Pparg (gene 19016) (UniProt P37238). Put plainly: ATG_mPPARg_XSP1: Attagene TRANS-FACTORIAL Multi-Species (XSP1) HepG2 Assay for mouse Peroxisome Proliferator-activated Receptor gamma (PPARg) (AID 2283802). The method, boiled down: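 HepG2 cells transiently transfected with GAL4-UAS reporter units driven by mouse PPARg–GAL4 chimera; 3 nM 6-alpha-fluorotestosterone present. After 24 h dosing, reporter mRNA quantified by RT-PCR, fluorescent labelling and capillary electrophoresis; gain of signal versus DMSO.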
mouse Peroxisome Proliferator-activated Receptor gamma (PPARg), Pparg (gene 19016), sequence (P37238 whole entry, looked up, the tested form may be a part): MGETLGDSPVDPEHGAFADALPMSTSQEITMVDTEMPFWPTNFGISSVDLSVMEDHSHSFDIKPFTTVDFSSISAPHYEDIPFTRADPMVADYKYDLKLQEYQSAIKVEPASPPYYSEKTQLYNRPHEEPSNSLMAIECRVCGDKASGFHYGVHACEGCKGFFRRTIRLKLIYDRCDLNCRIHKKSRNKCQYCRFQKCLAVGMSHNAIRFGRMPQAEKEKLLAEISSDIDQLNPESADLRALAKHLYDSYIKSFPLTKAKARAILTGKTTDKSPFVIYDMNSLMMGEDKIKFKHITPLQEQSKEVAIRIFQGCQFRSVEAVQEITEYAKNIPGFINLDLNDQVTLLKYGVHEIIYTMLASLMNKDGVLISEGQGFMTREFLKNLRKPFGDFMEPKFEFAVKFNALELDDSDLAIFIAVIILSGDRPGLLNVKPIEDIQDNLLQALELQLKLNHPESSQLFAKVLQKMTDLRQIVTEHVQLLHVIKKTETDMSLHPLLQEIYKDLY
On to `CCc1cccc(C)c1N(C(=O)CCl)C(C)COC` (centres undefined), for which the AC50 was 25.5 µM (active).

For the compound `CCCOCC(=Nc1ccc(Cl)cc1C(F)(F)F)n1ccnc1`, the AC50 is 0.674 µM (active).

Turning to `CCOP(=S)(OCC)Oc1ccc2c(C)c(Cl)c(=O)oc2c1`, the AC50 was 26.7 µM (active).

A further assay concerns the target Nuclear receptor subfamily 1 group I member 2 (Mus musculus) (UniProt O54915). Put plainly: ATG_mPXR_XSP1: Attagene TRANS-FACTORIAL Multi-Species (XSP1) HepG2 Assay for mouse Pregnane X Receptor (PXR) (AID 2283803). The method, then: ATG_XSP1_multi-species_TRANS is a cell-based, multiplexed assay created by modifying the existing Attagene TRANS-FACTORIAL system to include a panel of nuclear receptors from some or all the following species: human (Homo sapiens), mouse (Mus musculus), frog (Xenopus laevis), zebrafish (Danio rerio), chicken (Gallus gallus), and turtle (Chrysemys picta). The ECOTOX-FACTORIAL format uses HepG2, a human liver cell line, with measurements taken at 24 hours after chemical dosing in a 24-well plate. Xsp1 included 3 nM 6-alpha-fluorotestosterone to partially stimulate the androgen receptor.ATG_mPXR_XSP1 is one of 29 assay components measured or calculated from the ATG_XSP1_multi-species_TRANS assay. It is designed to make measurements of mRNA induction, a form of inducible reporter, as detected with fluorescence intensity signals by Reverse transcription polymerase chain reaction (RT-PCR) and Capillary electrophoresis technology.The assay endpoint ATG_mPXR_XSP1 was analyzed in the positive analysis fitting direction relative to DMSO as the negative control and baseline of activity. Using a type of inducible reporter, measures of mRNA for gain-of-signal activity can be used to understand the reporter gene at the transcription factor-level as they relate to the gene PXR. Furthermore, this assay endpoint can be referred to as a primary readout, because this assay has produced multiple assay endpoints where this one serves a reporter gene function. To generalize the intended target to other relatable targets, this assay endpoint is annotated to the nuclear receptor intended target family, where the subfamily is non-steroidal.
Human liver HepG2 cells are transiently transfected with multiple reporter transcription units (MRTUs) in 6-well plates using FuGene 6 reagent (Roche; 3 ml FuGene/1 mg DNA). The MRTU constructs are regulated by a cis-regulating element (promoter). […] A major difference between the CIS and TRANS system is that in CIS activities of endogenous TFs are measured, whereas the TRANS assay evaluates changes in activities of exogenous, chimeric NR-Gal4 proteins. […] At the end of 24 hour incubation, total RNA was isolated using TriZol reagent (Invitrogen). The isolated RNA is then reverse-transcribed using oligo(dT) primer and Mo-MLV reverse transcriptase (Invitrogen) with DNAse I (Ambion) treatment for 30 min. The one-tenth of the produced cDNA was amplified by PCR using Taq DNA polymerase (Invitrogen) and two reporter sequence-specific primers. The PCR products were fluorescently labeled by primer extension with 6-arboxyfluorescein (6-FAM) 5'-labeled reporter sequence-specific primer (2 min at 95 C, 20 s at 68 C and 10 min at 72 C) and these products were digested with 5U of HpaI (New England Biolabs) for 2h at 37 C. The fragments were purified using Qiaquick PCR columns (Qiagen), analyzed on an ABI 3130xL genetic analyzer (Applied Biosystems) with peak positions identified by using a set of X-rhodamine (ROX)-labeled MapMarker1000 molecular weight standards (BioVentures). The raw capillary electrophoresis data was processed using Attagraph software (Attagene).
For the compound `CCc1cccc(C)c1N(C(=O)CCl)C(C)COC` (centres undefined), the AC50 was 3.28 µM (active).

As for `C#CC(C)(C)NC(=O)c1cc(Cl)cc(Cl)c1`, the AC50 was 13.3 µM (active).

Consider `CCCOCC(=Nc1ccc(Cl)cc1C(F)(F)F)n1ccnc1`, for which the AC50 was 0.201 µM (active).

Turning to `CCOP(=S)(OCC)Oc1ccc2c(C)c(Cl)c(=O)oc2c1`, the AC50 is 0.214 µM (active).

Another assay has as its system turtle Thyroid Hormone Receptor, alpha (TRa), gene 101949057. Put plainly: ATG_trTRa_XSP1: Attagene TRANS-FACTORIAL Multi-Species (XSP1) HepG2 Assay for turtle Thyroid Hormone Receptor, alpha (TRa) (AID 2283806). Put shortly: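 HepG2 cells transiently transfected with GAL4-UAS reporter units and chimeric receptor-Gal4 constructs, with 3 nM 6-alpha-fluorotestosterone present. Reporter mRNA was quantified 24 h after dosing by RT-PCR, 6-FAM labelling and capillary electrophoresis; gain of signal versus DMSO.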
`CCc1cccc(C)c1N(C(=O)CCl)C(C)COC` (centres undefined): the outcome was inactive.

Take `C#CC(C)(C)NC(=O)c1cc(Cl)cc(Cl)c1`: the compound was classed as inactive.

Take `CCCOCC(=Nc1ccc(Cl)cc1C(F)(F)F)n1ccnc1`: the compound was classed as inactive.

`CCOP(=S)(OCC)Oc1ccc2c(C)c(Cl)c(=O)oc2c1`: the compound was classed as inactive.
